Here are results for 29 compounds from PubChem BioAssay.

Molecules are shown by their SMILES. Records with an inconclusive call do not appear. Calls of active or inactive are those of the source. Unless noted, cut-off not given; nearly all actives show AC50 up to about 30 µM.

One test is described as follows: viability loss in pontine glioma line – cell-based, SU-DIPG-XIII, MIPE4.0, CellTiter-Glo, qHTS, dose response (AID 1347061; cut-off not given, nearly all actives have AC50 up to about 37 µM;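 further: cells exposed to compound for 48 hours before readout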). The conditions noted are these: CellTiter-Glo ATP luminescence. (Cellular ATP, detected with luciferase, serves as a proxy for viable cell number.)
With `CC(NCCc1ccc(O)cc1)C(O)c1ccc(O)cc1` (stereo unspecified), the result was inactive.
For the compound `N[C@@H](CC(=O)N1CCn2c(nnc2C(F)(F)F)C1)Cc1cc(F)c(F)cc1F`, the compound was classed as inactive.
Turning to `CC1(C)CCC[C@]2(C)[C@H]3CC(=O)O[C@]3(C)CC[C@@H]12`, the call was inactive.
On to `OC[C@@H](O)[C@@H](O)[C@H](O)[C@@H](O)CO`, for which the call was inactive.
Turning to `CC1CC2C3CCC4=CC(=O)C=C[C@]4(C)[C@@]3(F)[C@@H](O)C[C@]2(C)[C@@]1(O)C(=O)CO` (stereo partly specified), the compound was classed as inactive.
On the same count and under the same terms, next, `CC(C)(CO)[C@@H](O)C(=O)NCCC(=O)O`: “inactive”; `CN(C)CC[C@H](c1ccc(Cl)cc1)c1ccccn1`: “inactive”.
On the same count and under the same terms, next, `C[C@H]1COC2=C1C(=O)C(=O)c1c2ccc2c1CCCC2(C)C`: “inactive”.
What is called AC50 is the midpoint of the concentration-response curve, whichever way the signal moves. For `Nc1nc(N)c2nc(CNc3ccc(C(=O)NC(CCC(=O)O)C(=O)O)cc3)cnc2n1` (stereo unspecified), the half-maximal activity concentration (AC50) is 11.8 µM (active).
Still for that read-out and setting: as for `COC(=O)/C=C/C(=O)OC`, the figure is 14.8 µM (active).
On to `Cc1cc2nc3c(=O)[nH]c(=O)nc-3n(CC(O)C(O)C(O)CO)c2cc1C` (stereo unspecified), for which the outcome was inactive.
Still for that read-out and setting: as for `Oc1cc2c(cc1O)C1c3ccc(O)c(O)c3OCC1(O)C2` (stereo unspecified), the entry is “inactive”; as for `CCCCS(=N)(=O)CCC(N)C(=O)O` (stereo unspecified), “inactive”.
In the case of `Cc1coc2c1C(=O)C(=O)c1c-2ccc2c1CCCC2(C)C`, the outcome was inactive.
Same read-out and setting: as for `CC1=C(C(=O)O)N2C(=O)[C@@H](NC(=O)C(N)c3ccccc3)[C@H]2SC1` (stereo partly specified), the entry is “inactive”.
Consider `C=CC[C@@H]1/C=C(\C)C[C@H](C)C[C@H](OC)[C@H]2O[C@@](O)(C(=O)C(=O)N3CCCC[C@H]3C(=O)O[C@H](/C(C)=C/[C@@H]3CC[C@@H](O)[C@H](OC)C3)[C@H](C)[C@@H](O)CC1=O)[C@H](C)C[C@@H]2OC`, for which the AC50 was 23.5 µM (active).
Still for that read-out and setting: as for `N#CC(c1ccc(Cl)cc1)c1c(Cl)cc(-n2ncc(=O)[nH]c2=O)cc1Cl` (stereo unspecified), the figure is 23.5 µM (active).
`COc1ccc2nc3cc(Cl)ccc3c(Nc3cc(CN4CCCC4)c(O)c(CN4CCCC4)c3)c2n1`: the result was inactive.
Still for that read-out and setting: next, `CC(=O)NC(CS)C(=O)O` (stereo unspecified): “inactive”; `C[C@]12CCC3c4ccc(O)cc4CCC3C1CCC2=O` (stereo partly specified): “inactive”.

A short description of a further test: viability loss in pontine glioma line – cell-based, JHH-DIPG-1, MIPE4.0, CellTiter-Glo, qHTS, dose response (AID 1347062; cut-off not given, nearly all actives have AC50 up to about 27 µM;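 on AC50: cells exposed to compound for two days before readout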). Particulars: JHH-DIPG-1 viability, CellTiter-Glo ATP luminescence.
Regarding `CC(NCCc1ccc(O)cc1)C(O)c1ccc(O)cc1` (stereo unspecified), the call was inactive.
As to `N[C@@H](CC(=O)N1CCn2c(nnc2C(F)(F)F)C1)Cc1cc(F)c(F)cc1F`, the call was inactive.
On to `CC1(C)CCC[C@]2(C)[C@H]3CC(=O)O[C@]3(C)CC[C@@H]12`, for which the result was inactive.
Still for that read-out and setting: as for `OC[C@@H](O)[C@@H](O)[C@H](O)[C@@H](O)CO`, the entry is “inactive”.
Regarding `O=c1ccn([C@@H]2O[C@H](CO)[C@@H](O)[C@H]2O)c(=O)[nH]1`, the compound was called inactive.
On the same count and under the same terms, as for `CC1CC2C3CCC4=CC(=O)C=C[C@]4(C)[C@@]3(F)[C@@H](O)C[C@]2(C)[C@@]1(O)C(=O)CO` (stereo partly specified), the entry is “inactive”; as for `N#C[C@@H]1C[C@@H]2C[C@@H]2N1C(=O)[C@@H](N)C12CC3CC(CC(O)(C3)C1)C2`, “inactive”; as for `CC(C)(CO)[C@@H](O)C(=O)NCCC(=O)O`, “inactive”.
The same measure, in the same setting: as for `CC(C)C(C)/C=C/C(C)C1CCC2C3=CC=C4CC(O)CCC4(C)C3CCC21C` (stereo unspecified), the entry is “inactive”.
The same measure, in the same setting: as for `CN(C)CC[C@H](c1ccc(Cl)cc1)c1ccccn1`, the entry is “inactive”; as for `CN1C(C(=O)Nc2ccccn2)=C(O)c2sc(Cl)cc2S1(=O)=O`, “inactive”.
On to `CC(C)=CCC/C(C)=C/CC/C(C)=C/CC/C(C)=C/CC/C(C)=C/CC/C(C)=C/CC/C(C)=C/CC/C(C)=C/CC/C(C)=C/CO`, for which the compound was called inactive.
Still for that read-out and setting: next, `Cc1cc2nc3c(=O)[nH]c(=O)nc-3n(CC(O)C(O)C(O)CO)c2cc1C` (stereo unspecified): “inactive”; `CCCCS(=N)(=O)CCC(N)C(=O)O` (stereo unspecified): “inactive”.
Same read-out and setting: as for `Nc1nc(F)nc2c1ncn2[C@@H]1O[C@H](COP(=O)(O)O)[C@@H](O)[C@@H]1O`, the entry is “inactive”.
With `CC[C@@]1(O)C(=O)OCc2c1cc1n(c2=O)Cc2cc3cc(O)ccc3nc2-1`, the AC50 was 1.87 µM (active).
Regarding `CC1=C(C(=O)O)N2C(=O)[C@@H](NC(=O)C(N)c3ccccc3)[C@H]2SC1` (stereo partly specified), the compound was called inactive.
Regarding `COc1ccc(C2Sc3ccccc3N(CCN(C)C)C(=O)C2OC(C)=O)cc1` (stereo unspecified), the compound was called inactive.
In the case of `COc1ccc2nc3cc(Cl)ccc3c(Nc3cc(CN4CCCC4)c(O)c(CN4CCCC4)c3)c2n1`, the AC50 is 20.9 µM (active).
Regarding `CC(=O)NC(CS)C(=O)O` (stereo unspecified), the result was inactive.

The next test is described as follows: viability loss in pontine glioma line – cell-based, SU-DIPG-IV, MIPE4.0, CellTiter-Glo, qHTS, dose response (AID 1347063).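 Further: compound exposure lasted 48 hours before the viability readout.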 The conditions noted are these: CellTiter-Glo ATP luminescence.
With `CC(NCCc1ccc(O)cc1)C(O)c1ccc(O)cc1` (stereo unspecified), the compound was classed as inactive.
On to `O=c1ccn([C@@H]2O[C@H](CO)[C@@H](O)[C@H]2O)c(=O)[nH]1`, for which the outcome was inactive.
As for `CC1CC2C3CCC4=CC(=O)C=C[C@]4(C)[C@@]3(F)[C@@H](O)C[C@]2(C)[C@@]1(O)C(=O)CO` (stereo partly specified), the call was inactive.
Same read-out and setting: as for `N#C[C@@H]1C[C@@H]2C[C@@H]2N1C(=O)[C@@H](N)C12CC3CC(CC(O)(C3)C1)C2`, the entry is “inactive”; as for `CC(C)(CO)[C@@H](O)C(=O)NCCC(=O)O`, “inactive”.
Still for that read-out and setting: next, `CC(C)C(C)/C=C/C(C)C1CCC2C3=CC=C4CC(O)CCC4(C)C3CCC21C` (stereo unspecified): “inactive”; `CN(C)CC[C@H](c1ccc(Cl)cc1)c1ccccn1`: “inactive”.
With `C[C@H]1COC2=C1C(=O)C(=O)c1c2ccc2c1CCCC2(C)C`, the AC50 was 13.2 µM (active).
Regarding `OC(c1cc(C(F)(F)F)nc2c(C(F)(F)F)cccc12)C1CCCCN1` (stereo unspecified), the AC50 was 26.4 µM (active).
Take `CN1C(C(=O)Nc2ccccn2)=C(O)c2sc(Cl)cc2S1(=O)=O`: the call was inactive.
In the case of `COC(=O)/C=C/C(=O)OC`, the AC50 is 0.935 µM (active).
Regarding `CC(C)=CCC/C(C)=C/CC/C(C)=C/CC/C(C)=C/CC/C(C)=C/CC/C(C)=C/CC/C(C)=C/CC/C(C)=C/CC/C(C)=C/CO`, the result was inactive.
Same read-out and setting: as for `Oc1cc2c(cc1O)C1c3ccc(O)c(O)c3OCC1(O)C2` (stereo unspecified), the entry is “inactive”; as for `CCCCS(=N)(=O)CCC(N)C(=O)O` (stereo unspecified), “inactive”.
`Cc1coc2c1C(=O)C(=O)c1c-2ccc2c1CCCC2(C)C`: the AC50 is 3.32 µM (active).
Regarding `CC[C@@]1(O)C(=O)OCc2c1cc1n(c2=O)Cc2cc3cc(O)ccc3nc2-1`, the AC50 is 0.0833 µM (active).
For the compound `CC1=C(C(=O)O)N2C(=O)[C@@H](NC(=O)C(N)c3ccccc3)[C@H]2SC1` (stereo partly specified), the compound was called inactive.
Turning to `C=CC[C@@H]1/C=C(\C)C[C@H](C)C[C@H](OC)[C@H]2O[C@@](O)(C(=O)C(=O)N3CCCC[C@H]3C(=O)O[C@H](/C(C)=C/[C@@H]3CC[C@@H](O)[C@H](OC)C3)[C@H](C)[C@@H](O)CC1=O)[C@H](C)C[C@@H]2OC`, the AC50 was 1.18 µM (active).
Take `COc1ccc(C2Sc3ccccc3N(CCN(C)C)C(=O)C2OC(C)=O)cc1` (stereo unspecified): the outcome was inactive.
With `CC(=O)NC(CS)C(=O)O` (stereo unspecified), the outcome was inactive.
Still for that read-out and setting: next, `C[C@]12CCC3c4ccc(O)cc4CCC3C1CCC2=O` (stereo partly specified): “inactive”.
